Assay results published in ChEMBL document CHEMBL1961873, “Compounds: GSK PKIS; Assays: Nanosyn kinase panel” (2012).

Key:
[1] = target: Sphingosine kinase 1 (Homo sapiens) (UniProt Q9NYA1); settings: at 1 µM;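 note: mean SPHK1 inhibition value reported from the GSK PKIS kinase panel screen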
[2] = target: T1, Sphingosine kinase 2 (Homo sapiens) (UniProt Q9NRA0); settings: at 0.1 µM
T1 sequence (whole entry): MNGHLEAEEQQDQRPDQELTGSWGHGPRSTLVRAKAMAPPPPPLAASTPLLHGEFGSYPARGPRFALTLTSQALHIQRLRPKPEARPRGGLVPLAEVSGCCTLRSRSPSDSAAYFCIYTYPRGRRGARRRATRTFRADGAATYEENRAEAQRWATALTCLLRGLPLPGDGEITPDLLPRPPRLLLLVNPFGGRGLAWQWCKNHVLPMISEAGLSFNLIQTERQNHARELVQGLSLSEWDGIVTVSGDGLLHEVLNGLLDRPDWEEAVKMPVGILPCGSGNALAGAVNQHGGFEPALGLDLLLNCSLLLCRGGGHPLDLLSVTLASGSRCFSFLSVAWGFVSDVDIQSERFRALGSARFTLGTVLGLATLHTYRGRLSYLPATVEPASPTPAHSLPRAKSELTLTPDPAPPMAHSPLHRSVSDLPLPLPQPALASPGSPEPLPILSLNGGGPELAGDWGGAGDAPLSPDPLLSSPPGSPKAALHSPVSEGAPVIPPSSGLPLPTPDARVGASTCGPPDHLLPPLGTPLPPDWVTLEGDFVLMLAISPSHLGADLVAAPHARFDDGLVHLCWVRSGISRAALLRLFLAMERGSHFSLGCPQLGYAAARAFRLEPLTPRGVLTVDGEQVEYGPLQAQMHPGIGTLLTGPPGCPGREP

[3] = target: T1, Sphingosine kinase 2 (Homo sapiens); settings: at 1 µM
[4] = target: Casein kinase II subunit alpha (Homo sapiens) (UniProt P68400); settings: at 0.1 µM
[5] = target: Casein kinase II subunit alpha (Homo sapiens) (UniProt P68400); settings: at 1 µM
[6] = target: T2, Inhibitor of nuclear factor kappa-B kinase subunit alpha (Homo sapiens) (UniProt O15111); settings: at 0.1 µM
T2 sequence (whole entry): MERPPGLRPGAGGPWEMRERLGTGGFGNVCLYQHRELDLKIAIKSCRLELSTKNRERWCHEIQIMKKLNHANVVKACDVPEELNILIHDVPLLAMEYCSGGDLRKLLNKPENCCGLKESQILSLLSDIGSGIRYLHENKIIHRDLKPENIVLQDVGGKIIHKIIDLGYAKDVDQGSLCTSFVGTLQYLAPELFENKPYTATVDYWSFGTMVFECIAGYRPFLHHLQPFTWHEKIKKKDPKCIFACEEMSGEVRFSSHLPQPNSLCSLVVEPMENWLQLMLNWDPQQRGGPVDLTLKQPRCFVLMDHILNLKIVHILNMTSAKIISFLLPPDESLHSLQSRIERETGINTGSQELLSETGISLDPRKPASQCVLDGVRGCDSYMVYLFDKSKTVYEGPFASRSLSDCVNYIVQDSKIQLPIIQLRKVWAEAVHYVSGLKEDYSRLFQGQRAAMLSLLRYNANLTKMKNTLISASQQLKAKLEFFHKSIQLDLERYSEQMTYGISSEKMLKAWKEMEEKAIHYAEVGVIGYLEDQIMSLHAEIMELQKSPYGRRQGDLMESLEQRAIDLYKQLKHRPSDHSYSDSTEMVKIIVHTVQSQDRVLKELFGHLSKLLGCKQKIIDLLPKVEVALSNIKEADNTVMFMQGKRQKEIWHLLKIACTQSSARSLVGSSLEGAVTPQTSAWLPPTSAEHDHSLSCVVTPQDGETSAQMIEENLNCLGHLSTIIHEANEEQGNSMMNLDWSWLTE

[7] = target: T2, Inhibitor of nuclear factor kappa-B kinase subunit alpha (Homo sapiens); settings: at 1 µM
[8] = target: T3, Inhibitor of nuclear factor kappa-B kinase subunit beta (Homo sapiens) (UniProt O14920); settings: at 0.1 µM
T3 sequence (whole entry): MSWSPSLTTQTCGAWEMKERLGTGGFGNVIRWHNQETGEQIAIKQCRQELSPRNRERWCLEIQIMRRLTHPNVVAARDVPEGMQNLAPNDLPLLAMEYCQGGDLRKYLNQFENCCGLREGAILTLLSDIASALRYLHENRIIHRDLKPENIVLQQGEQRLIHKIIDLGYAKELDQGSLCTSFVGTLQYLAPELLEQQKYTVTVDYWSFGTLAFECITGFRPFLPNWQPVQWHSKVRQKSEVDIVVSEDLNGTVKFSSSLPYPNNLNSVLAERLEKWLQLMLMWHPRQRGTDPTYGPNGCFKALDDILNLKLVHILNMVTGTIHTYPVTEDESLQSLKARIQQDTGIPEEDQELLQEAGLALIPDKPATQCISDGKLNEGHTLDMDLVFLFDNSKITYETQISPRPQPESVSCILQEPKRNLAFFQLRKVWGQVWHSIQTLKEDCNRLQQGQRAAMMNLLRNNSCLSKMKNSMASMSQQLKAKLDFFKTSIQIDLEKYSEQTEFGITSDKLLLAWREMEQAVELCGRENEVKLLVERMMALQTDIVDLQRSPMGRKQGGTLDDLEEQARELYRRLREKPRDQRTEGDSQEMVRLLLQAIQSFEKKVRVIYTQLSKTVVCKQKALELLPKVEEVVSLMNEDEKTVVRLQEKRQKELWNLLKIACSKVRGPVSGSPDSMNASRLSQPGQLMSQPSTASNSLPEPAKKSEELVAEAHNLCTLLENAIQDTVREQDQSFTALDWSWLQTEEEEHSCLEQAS

[9] = target: T3, Inhibitor of nuclear factor kappa-B kinase subunit beta (Homo sapiens); settings: at 1 µM
[10] = target: T4, Inhibitor of nuclear factor kappa-B kinase subunit epsilon (Homo sapiens) (UniProt Q14164); settings: at 0.1 µM
T4 sequence (whole entry): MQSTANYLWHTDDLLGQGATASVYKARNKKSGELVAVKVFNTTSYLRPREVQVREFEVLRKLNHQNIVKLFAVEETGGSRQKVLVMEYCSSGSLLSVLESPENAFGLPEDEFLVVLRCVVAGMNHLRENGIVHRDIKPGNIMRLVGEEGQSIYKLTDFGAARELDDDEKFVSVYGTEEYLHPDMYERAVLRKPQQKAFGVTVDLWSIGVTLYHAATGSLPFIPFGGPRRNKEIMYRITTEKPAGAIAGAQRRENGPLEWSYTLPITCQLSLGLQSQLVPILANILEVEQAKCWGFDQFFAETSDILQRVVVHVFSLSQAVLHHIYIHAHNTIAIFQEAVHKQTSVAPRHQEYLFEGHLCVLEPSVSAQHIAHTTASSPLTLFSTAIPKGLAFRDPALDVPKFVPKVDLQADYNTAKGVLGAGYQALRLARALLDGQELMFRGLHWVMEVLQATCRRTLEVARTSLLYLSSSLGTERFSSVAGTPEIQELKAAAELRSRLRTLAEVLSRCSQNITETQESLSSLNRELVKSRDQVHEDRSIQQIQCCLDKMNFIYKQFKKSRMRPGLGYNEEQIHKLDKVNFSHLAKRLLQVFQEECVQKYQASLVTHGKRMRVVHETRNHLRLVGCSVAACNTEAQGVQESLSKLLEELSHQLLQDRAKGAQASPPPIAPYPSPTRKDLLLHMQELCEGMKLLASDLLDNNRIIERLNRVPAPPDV

[11] = target: T4, Inhibitor of nuclear factor kappa-B kinase subunit epsilon (Homo sapiens); settings: at 1 µM
[12] = target: T5, Serine/threonine-protein kinase Nek1 (Homo sapiens) (UniProt Q96PY6); settings: at 0.1 µM
T5 sequence (whole entry): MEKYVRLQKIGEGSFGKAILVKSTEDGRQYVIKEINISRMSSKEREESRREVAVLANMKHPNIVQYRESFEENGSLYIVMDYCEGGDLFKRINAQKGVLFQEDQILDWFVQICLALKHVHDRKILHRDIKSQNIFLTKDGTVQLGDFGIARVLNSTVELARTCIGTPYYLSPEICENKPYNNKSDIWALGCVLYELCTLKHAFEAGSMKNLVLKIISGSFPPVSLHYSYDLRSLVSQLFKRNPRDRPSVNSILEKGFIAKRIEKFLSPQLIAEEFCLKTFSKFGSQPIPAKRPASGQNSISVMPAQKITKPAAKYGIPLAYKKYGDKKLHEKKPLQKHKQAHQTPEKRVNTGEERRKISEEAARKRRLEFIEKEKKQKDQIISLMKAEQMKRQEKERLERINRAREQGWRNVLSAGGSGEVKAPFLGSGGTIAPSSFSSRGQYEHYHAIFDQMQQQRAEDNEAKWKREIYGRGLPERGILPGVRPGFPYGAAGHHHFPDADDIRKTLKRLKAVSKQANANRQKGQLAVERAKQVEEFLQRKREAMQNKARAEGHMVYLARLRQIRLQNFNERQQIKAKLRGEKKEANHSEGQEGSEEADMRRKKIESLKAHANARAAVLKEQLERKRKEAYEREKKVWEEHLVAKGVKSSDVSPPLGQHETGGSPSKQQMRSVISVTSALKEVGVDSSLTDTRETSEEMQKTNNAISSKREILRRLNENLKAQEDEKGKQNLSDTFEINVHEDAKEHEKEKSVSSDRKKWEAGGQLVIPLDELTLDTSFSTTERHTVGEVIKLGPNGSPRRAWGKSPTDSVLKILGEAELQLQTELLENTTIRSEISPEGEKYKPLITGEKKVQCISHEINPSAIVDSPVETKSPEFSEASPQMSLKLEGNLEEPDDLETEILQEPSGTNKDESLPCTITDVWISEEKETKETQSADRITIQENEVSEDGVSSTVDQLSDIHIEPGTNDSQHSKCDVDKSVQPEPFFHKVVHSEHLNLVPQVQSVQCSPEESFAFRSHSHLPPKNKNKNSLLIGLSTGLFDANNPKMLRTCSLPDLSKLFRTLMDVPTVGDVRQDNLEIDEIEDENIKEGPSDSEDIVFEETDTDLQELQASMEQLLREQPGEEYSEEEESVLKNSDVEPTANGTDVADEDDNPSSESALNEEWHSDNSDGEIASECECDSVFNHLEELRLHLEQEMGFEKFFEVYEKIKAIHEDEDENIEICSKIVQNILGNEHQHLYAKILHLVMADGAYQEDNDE

[13] = target: T5, Serine/threonine-protein kinase Nek1 (Homo sapiens); settings: at 1 µM
[14] = target: T6, Serine/threonine-protein kinase Nek2 (Homo sapiens) (UniProt P51955); settings: at 0.1 µM
T6 sequence (whole entry): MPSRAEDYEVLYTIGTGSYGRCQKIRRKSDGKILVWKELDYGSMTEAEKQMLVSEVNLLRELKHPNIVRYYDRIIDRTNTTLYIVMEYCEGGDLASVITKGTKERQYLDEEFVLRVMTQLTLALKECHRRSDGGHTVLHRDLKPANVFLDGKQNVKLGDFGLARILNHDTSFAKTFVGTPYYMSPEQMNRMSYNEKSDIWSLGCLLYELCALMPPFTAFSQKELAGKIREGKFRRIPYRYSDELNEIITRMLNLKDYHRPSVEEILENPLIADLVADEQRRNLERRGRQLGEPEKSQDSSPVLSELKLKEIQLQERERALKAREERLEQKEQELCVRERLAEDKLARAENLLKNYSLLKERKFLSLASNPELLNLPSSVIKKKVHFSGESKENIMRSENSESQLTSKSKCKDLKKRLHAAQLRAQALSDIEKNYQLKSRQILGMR

[15] = target: T6, Serine/threonine-protein kinase Nek2 (Homo sapiens); settings: at 1 µM
[16] = target: Serine/threonine-protein kinase Nek6 (Homo sapiens) (UniProt Q9HC98); settings: at 0.1 µM
[17] = target: Serine/threonine-protein kinase Nek6 (Homo sapiens) (UniProt Q9HC98); settings: at 1 µM
[18] = target: Serine/threonine-protein kinase Nek7 (Homo sapiens) (UniProt Q8TDX7); settings: at 0.1 µM
[19] = target: Serine/threonine-protein kinase Nek7 (Homo sapiens) (UniProt Q8TDX7); settings: at 1 µM
[20] = target: T7, Serine/threonine-protein kinase Nek9 (Homo sapiens) (UniProt Q8TD19); settings: at 0.1 µM;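 note: reported value is the mean percent inhibition of NEK9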
T7 sequence (whole entry): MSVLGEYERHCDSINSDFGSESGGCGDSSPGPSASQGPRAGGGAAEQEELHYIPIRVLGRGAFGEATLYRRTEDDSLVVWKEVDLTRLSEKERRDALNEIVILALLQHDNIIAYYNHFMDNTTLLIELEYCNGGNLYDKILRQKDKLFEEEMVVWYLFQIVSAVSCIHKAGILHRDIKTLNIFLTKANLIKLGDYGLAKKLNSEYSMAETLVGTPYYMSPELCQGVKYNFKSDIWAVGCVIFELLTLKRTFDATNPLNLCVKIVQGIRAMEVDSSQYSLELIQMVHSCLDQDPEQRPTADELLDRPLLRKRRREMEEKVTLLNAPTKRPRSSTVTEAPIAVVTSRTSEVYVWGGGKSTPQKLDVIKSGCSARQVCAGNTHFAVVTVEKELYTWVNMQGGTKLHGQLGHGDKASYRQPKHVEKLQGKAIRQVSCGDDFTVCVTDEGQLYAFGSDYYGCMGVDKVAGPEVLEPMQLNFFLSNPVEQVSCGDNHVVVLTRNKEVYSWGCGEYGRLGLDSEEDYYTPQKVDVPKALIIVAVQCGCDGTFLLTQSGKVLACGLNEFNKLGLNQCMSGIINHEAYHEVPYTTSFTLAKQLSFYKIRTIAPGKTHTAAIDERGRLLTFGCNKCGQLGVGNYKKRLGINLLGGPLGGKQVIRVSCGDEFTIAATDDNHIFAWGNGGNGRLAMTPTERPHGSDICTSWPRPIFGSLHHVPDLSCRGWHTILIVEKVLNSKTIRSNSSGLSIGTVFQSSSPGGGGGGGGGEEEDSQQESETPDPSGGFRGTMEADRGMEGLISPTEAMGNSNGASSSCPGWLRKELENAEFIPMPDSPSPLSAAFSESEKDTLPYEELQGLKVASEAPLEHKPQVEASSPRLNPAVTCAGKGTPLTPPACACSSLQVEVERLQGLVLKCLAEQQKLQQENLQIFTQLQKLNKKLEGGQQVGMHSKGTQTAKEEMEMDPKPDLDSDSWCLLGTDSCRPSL

Serine/threonine-protein kinase Nek7 (Homo sapiens), sequence (Q8TDX7 whole entry, looked up): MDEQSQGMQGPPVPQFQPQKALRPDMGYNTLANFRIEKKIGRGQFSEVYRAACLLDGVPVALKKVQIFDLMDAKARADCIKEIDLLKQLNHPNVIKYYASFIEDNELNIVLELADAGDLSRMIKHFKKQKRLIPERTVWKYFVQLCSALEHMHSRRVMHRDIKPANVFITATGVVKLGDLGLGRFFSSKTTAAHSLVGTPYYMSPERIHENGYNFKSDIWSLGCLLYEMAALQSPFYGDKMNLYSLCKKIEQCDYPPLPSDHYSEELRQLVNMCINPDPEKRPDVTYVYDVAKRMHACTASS
Casein kinase II subunit alpha (Homo sapiens), sequence (P68400 whole entry, looked up): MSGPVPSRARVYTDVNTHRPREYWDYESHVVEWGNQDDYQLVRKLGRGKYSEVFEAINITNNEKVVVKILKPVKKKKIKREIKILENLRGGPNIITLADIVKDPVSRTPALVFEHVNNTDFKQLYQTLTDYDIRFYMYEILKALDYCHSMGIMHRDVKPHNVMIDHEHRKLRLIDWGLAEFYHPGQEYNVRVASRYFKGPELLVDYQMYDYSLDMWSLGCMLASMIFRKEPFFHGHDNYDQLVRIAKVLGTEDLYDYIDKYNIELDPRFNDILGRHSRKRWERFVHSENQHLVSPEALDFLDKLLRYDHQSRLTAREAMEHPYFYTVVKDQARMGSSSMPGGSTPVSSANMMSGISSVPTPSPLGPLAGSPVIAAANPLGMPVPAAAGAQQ
Serine/threonine-protein kinase Nek6 (Homo sapiens), sequence (Q9HC98 whole entry): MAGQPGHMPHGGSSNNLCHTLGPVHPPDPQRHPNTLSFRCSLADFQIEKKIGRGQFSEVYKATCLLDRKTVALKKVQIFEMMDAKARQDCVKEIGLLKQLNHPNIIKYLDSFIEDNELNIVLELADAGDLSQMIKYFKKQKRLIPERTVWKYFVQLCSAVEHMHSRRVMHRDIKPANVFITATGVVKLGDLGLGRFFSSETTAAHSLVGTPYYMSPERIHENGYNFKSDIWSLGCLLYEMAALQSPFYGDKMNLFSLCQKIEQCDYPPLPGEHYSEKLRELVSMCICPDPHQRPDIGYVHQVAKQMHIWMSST
Sphingosine kinase 1 (Homo sapiens), sequence (Q9NYA1 whole entry): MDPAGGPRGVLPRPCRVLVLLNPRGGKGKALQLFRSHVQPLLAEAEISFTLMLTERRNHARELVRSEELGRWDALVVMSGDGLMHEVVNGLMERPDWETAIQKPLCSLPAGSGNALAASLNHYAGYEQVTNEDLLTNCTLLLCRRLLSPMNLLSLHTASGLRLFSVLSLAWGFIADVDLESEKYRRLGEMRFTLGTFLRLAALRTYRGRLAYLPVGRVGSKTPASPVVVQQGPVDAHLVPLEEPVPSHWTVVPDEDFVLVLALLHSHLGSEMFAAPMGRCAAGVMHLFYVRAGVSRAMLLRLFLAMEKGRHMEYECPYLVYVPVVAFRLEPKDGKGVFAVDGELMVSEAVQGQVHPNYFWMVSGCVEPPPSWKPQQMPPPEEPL

Row | Compound | inhibition [1] [%] | inhibition [2] [%] | inhibition [3] [%] | inhibition [4] [%] | inhibition [5] [%] | inhibition [6] [%] | inhibition [7] [%] | inhibition [8] [%] | inhibition [9] [%] | inhibition [10] [%] | inhibition [11] [%] | inhibition [12] [%] | inhibition [13] [%] | inhibition [14] [%] | inhibition [15] [%] | inhibition [16] [%] | inhibition [17] [%] | inhibition [18] [%] | inhibition [19] [%] | inhibition [20] [%]
1 | COc1ccc2cc(-c3c(-c4ccncc4)nc(-c4ccc([S+](C)[O-])cc4)n3C)ccc2c1 (stereo not given) | -3.23 | -1.61 | -1.21 | 0.27 | -4.21 | 3.64 | 0.12 | 3.95 | 3.93 | 4.41 | 4.64 | 1.1 | 1.54 | 3.66 | 3.14 | 0.57 | -1.38 | 2.77 | 2.17 | 7.56
2 | COc1cc2ncn(-c3cc(OCc4ccccc4Cl)c(C(N)=O)s3)c2cc1OC | -2.81 | 5.21 | -4.96 | 2.2 | 9.54 | -1.84 | 5.14 | 1.96 | 1.01 | 0.65 | 2.71 | 3.45 | 15.5 | 3.49 | 37.3 | 1.95 | -3.5 | 4.31 | 1.21 | 9.22
